Vc quorum ag-1: inducers of Vibrio cholerae quorum light production without autoinducers; V. cholerae BH1578 lux reporter, luminescence, 6 h; activation, % at 18.7 µM; hit rate 0.16% among 350,000; in the data active means activation mostly above about 9.7%, no sharp cut-off
VHR inh abs: inhibitors of human VHR1 phosphatase (DUSP3); AID 1654; recombinant VHR phosphatase, pNPP absorbance; hit rate 0.52% among 290,000; P51452; inhibition, % at 13.3 µM; in the data active means inhibition above about 50%
Target sequence (P51452 whole entry, looked up): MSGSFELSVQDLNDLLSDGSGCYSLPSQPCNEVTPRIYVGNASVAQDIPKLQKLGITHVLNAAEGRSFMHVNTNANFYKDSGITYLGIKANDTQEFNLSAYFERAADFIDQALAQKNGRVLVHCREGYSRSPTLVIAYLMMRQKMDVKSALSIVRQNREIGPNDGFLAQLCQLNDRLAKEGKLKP
PrPC surface inh: cell surface PrPC inhibition, primary TR-FRET screen. P04156. TR-FRET read-out. inhibition, % at 13.8 µM. hit rate 0.43% among 370,000; in the data active means inhibition above about 24%; further: 0% = median of the test wells and 100% = reference compound wells
Yp Topo-I inh: Y. pestis Topo-I inhibition via cleavage products; activity, % at 10 µM; Y. pestis Topo-I cleavage product accumulation, plate reader; hit rate 0.064% among 360,000; in the data active means activity above about 50%, passing the limit was not always enough
MazEF act: MazEF (E. coli) toxin RNase activation; P0AE70; FAM/BHQ RNA-DNA oligo cleavage fluorescence, 5 h; activation, % at 20 µM; hit rate 0.32% among 350,000; AID 504720; in the data active means activation above about 50%
Target sequence (P0AE70 whole entry, looked up): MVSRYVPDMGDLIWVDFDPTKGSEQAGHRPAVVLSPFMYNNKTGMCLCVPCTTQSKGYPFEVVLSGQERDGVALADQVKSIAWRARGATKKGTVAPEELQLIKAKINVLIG
CCHF vOTU inh-1: CCHFV vOTU protease inhibition; Pep-AMC fluorescence; inhibition, % at 11.5 µM; hit rate 0.55% among 370,000; further: 0% = vehicle wells with enzyme and 100% = no enzyme wells
Vc quorum ag-2: inducers of V. cholerae quorum light production without autoinducers. activation, % at 50 µM. V. cholerae BH1578 lux reporter, luminescence, 6 h. 620 tested, under 10 active. shares compounds with Vc quorum ag-1; call rule not given here
CCHF vOTU inh-2: confirmation of CCHF virus vOTU protease inhibitors; hit rate 17% among 1,900; inhibition, % at 11.5 µM; Recombinant CCHFV vOTU, Pep-AMC fluorescence; shares compounds with CCHF vOTU inh-1; AID 686976
An asterisk follows results filed as active; i = inactive; · = no result shown. In the library only some 1.8% were active in any assay of this set; here they are far more common. Unless noted, no stated cut-off is given here; in the data, active means inhibition above about 30%; inactive means the rest.

SMILES | Vc quorum ag-1 | VHR inh abs | PrPC surface inh | Yp Topo-I inh | MazEF act | CCHF vOTU inh-1 | CCHF vOTU inh-2 | others
COc1ccc(C(=O)NCCS(=O)(=O)N2CCCCCC2)cc1 | -5 | · | 2 | 13 | 4 | -4 | ·
Nc1[nH][nH]c(=O)c1N=Nc1cccc(Cl)c1 | i | 30 | -21 | -6 | 4 | 32* | 11
CN(C)NC(=S)NC1(C)CCS(=O)(=O)C1 (centres undefined) | 0 | -20 | 0 | -8 | 6 | -7 | ·
O=C(O)/C(=C/c1ccc(Cl)c([N+](=O)[O-])c1)c1ccc(S(=O)(=O)N2CCCCC2)s1 | 0 | · | -17 | 9 | -8 | 33* | -4
O=c1[nH]c(Nc2ccccc2)cc2ccccc12 | 0 | 14 | -2 | 2 | -8 | 88* | 6
COc1cc2c(cc1OC)C(c1ccc(C)cc1)NC(=O)C2 (centres undefined) | 100* | -11 | 2 | 3 | -2 | 2 | · | Vc quorum ag-2=1
Cc1cn(C2CC(O)C(O)C(CO)O2)c(=O)[nH]c1=O (centres undefined) | · | · | 2 | · | · | 7 | ·
CCOC(=O)c1c(NC(=O)/C=C/C(=O)O)sc(C)c1-c1ccc(C(C)(C)C)cc1 | 0 | 23 | 24 | 32 | -3 | 45* | 16
O=[N+]([O-])c1cc([N+](=O)[O-])c2c(=Nc3ccccc3)n(-c3ccccc3)n(O)c2c1 | 0 | 17 | -19 | -9 | 14 | 31* | 1
CN1CC(=O)N(CC(=O)Nc2ccc3c(c2)CCC3)C1=O | 36* | 18 | -6 | -10 | -13 | -2 | · | Vc quorum ag-2=0
CCOC(=O)CSc1nc2ccccc2n1C(=O)OCC | -1 | 19 | 3 | 1 | 6 | 15 | ·
COc1cccc(NC(=O)C2CC(=O)OC23CCOC(C)(C)C3)c1 (centres undefined) | 18 | 19 | -6 | 8 | 0 | 0 | · | Vc quorum ag-2=0
Cc1ccc(NC2=C/C(=N\S(=O)(=O)c3cccs3)c3ccccc3C2=O)c(C)c1 | i | 9 | · | -3 | 16 | · | ·
Cc1ccc2c(c1)c(=O)c1c3n2CCN(C(=O)CCl)C3CC1 (centres undefined) | 9 | 12 | -9 | -7 | 11 | 51* | 19
O=C(CNC(=O)c1ccncc1)Nc1ccc(F)c(F)c1 | 12 | 0 | 1 | 3 | 4 | 7 | · | Vc quorum ag-2=0
Cc1ccc(/C=C/C(=O)OCC(=O)NCc2ccccc2)o1 | -1 | · | -5 | 13 | 3 | 4 | ·
Cc1ccccc1/C=N/Nc1ccnc2cc(Cl)ccc12 | -3 | 7 | 0 | -21 | 30 | 10 | ·
CC(C)(C)NC(=O)CSc1nnc(-c2ccco2)n1Cc1ccco1 | i | 7 | 5 | -2 | 0 | 6 | ·
O=C(Nc1cccc(-c2ccc(N3CCOCC3)nn2)c1)c1ccc([N+](=O)[O-])cc1 | 14 | · | -47 | -8 | 2 | -8 | · | Vc quorum ag-2=0
COc1ccc(-n2c(C)cc(/C=N/Nc3nnc(C)n3N)c2C)cc1 | 0 | 26 | -10 | 2 | 0 | 91* | -8
O=C(CN1C(=O)/C(=C/c2ccco2)SC1=S)Nc1ccc(C(=O)O)c(O)c1 | i | 15 | -6 | -23 | 8 | 36* | 22
O=C(Nc1nnc(C2CC2)s1)c1cccc(S(=O)(=O)N2CCc3ccccc32)c1 | 19 | -8 | -6 | 12 | -1 | 2 | · | Vc quorum ag-2=0
COc1ccc(OC)c(Nc2cc3ccccc3c(=O)[nH]2)c1 | -4 | · | -3 | -1 | 12 | 99* | 90*
CN(C)S(=O)(=O)c1ccc(N2CCCC2)c(C(=O)Nc2nc3ccc(F)cc3s2)c1 | 0 | -2 | 11 | 19 | -17 | -21 | ·
CC(NS(=O)(=O)c1ccccc1)C(=O)Nc1nccs1 (centres undefined) | · | · | -8 | -2 | 4 | 3 | ·
SMILES | Vc quorum ag-1 | VHR inh abs | PrPC surface inh | Yp Topo-I inh | MazEF act | CCHF vOTU inh-1 | CCHF vOTU inh-2 | others
FC(F)(F)c1nnc2sc(-c3cccs3)nn12 | 17* | -19 | 8 | 4 | -5 | 2 | · | Vc quorum ag-2=4
COC(=O)c1cc(COC(=O)c2ccc(OC)c(S(=O)(=O)N3CCCC3)c2)oc1C | 12 | 16 | -3 | 28 | -2 | 6 | · | Vc quorum ag-2=0
COc1ccc(NC(=O)CSc2nnc(-c3n[nH]c4c3CCC4)n2N)cc1 | · | · | -2 | · | · | -3 | ·
O=C(O)c1cccc(NS(=O)(=O)c2ccc3nnn(O)c3c2)c1 | 1 | -9 | 13 | -1 | 8 | 11 | ·
CCN1C(=O)[C@@H]2[C@H](C1=O)[C@@H]1C(=O)Nc3ccccc3C(=O)N1[C@@H]2c1ccc(OC)cc1 | i | · | 0 | -2 | 1 | 34* | -31
CC1=NN(c2ccccc2)C(=O)/C1=C\c1cn(-c2ccccc2)nc1C | 0 | 22 | -2 | -6 | 0 | -18 | ·
O=[N+]([O-])c1ccc(N/N=C/c2ccc(O)c(O)c2O)c(S(=O)(=O)N2CCOCC2)c1 | 0 | 20 | -7 | -40 | 6 | 34* | 4
CC(=O)c1cccc(N(CC(=O)NC2CCCC2)C(=O)CNC(=O)c2cccs2)c1 | 0 | 26 | 5 | 5 | 3 | 36* | -18
COc1ccccc1NC(=O)c1ccc(NS(=O)(=O)c2ccc(F)c(F)c2F)cc1 | 0 | 6 | 8 | 10 | 0 | 30* | -13
O=C(Nc1ccc(C(O)(C(F)(F)F)C(F)(F)F)cc1)c1ccc(Cl)cc1 | · | · | -4 | · | · | · | ·
COCCNC(=O)c1cccc(S(=O)(=O)N2CC3(C)CC2CC(C)(C)C3)c1 (centres undefined) | 1 | · | 1 | 3 | 4 | 33* | -13
O=C(CSc1nc2ccccc2c(=O)n1-c1ccccc1)N1CCc2ccccc2C1 | 1 | 1 | -6 | 25 | -13 | -7 | ·
CCc1sc(N(C(=O)Cc2ccccc2)c2ccc(F)cc2)nc1-c1ccccc1 | 24 | 27 | 5 | 26 | 4 | -4 | · | Vc quorum ag-2=1
O=C(Oc1ccc2c(c1)OCO2)c1cc2c(s1)CCC2 | -6 | 1 | -9 | 18 | -2 | 46* | -9
O=C(NCc1ccccc1)Nc1ccccc1C(=O)N1CCCC1 | · | · | 0 | · | · | 1 | ·
COc1ccc(S[C@]2(C(=O)N3CCOCC3)CC(=O)N(S(=O)(=O)c3ccc(F)cc3)[C@@H]2c2ccc(OC)cc2)cc1 | · | · | -10 | · | · | 8 | ·
Cc1ccc(F)cc1C(=O)N1CCOCC1c1cc(C(=O)NCc2ccccc2)no1 (centres undefined) | 5 | · | -7 | 5 | · | 1 | ·

Screening results deposited in PubChem BioAssay by several laboratories.
